# Only some compounds are listed: those with a hit (about 12% of all), similar ones and a draw of the others.
# BAZ2B inh = inhibitors of human BAZ2B bromodomain; Q9UIF8; AlphaScreen BAZ2B-H3K14Ac peptide displacement; Potency, µM (doses to about 114 µM), for the others: top-dose activity change, negative = inhibition, actives largely listed as inhibitors; 360,000 compounds, 4.4% hits; note: % is set by controls: 0 for no effect and ±100 for the full control effect; nearly all actives have a fitted effect of over 60% in size
#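 Inhibition is scored as reduced AlphaScreen emission. The BAZ2B/b-H3(5-23)K14Ac complex (50 nM each) in PBS pH 7.4, 0.01% Tween-20 meets compound (up to 110 uM) for 30 min at RT before bead addition.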
# TDP1 block = inhibitors of human tyrosyl-DNA phosphodiesterase TDP1; Q9NUW8; recombinant TDP1, AlphaScreen DNA substrate cleavage; Potency, µM (titrated, usually from 130 µM), inactives show at the top dose activity change, negative = inhibition, actives largely listed as inhibitors; 350,000 compounds, 0.28% hits; AID 485290; note: % is set by controls: 0 for no effect and ±100 for the full control effect; nearly all actives have a fitted effect of over 40% in size
#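 Tdp1 1 nM final; 15 min RT w/ cpd; substrate 15 nM, 5 min; beads 10 ug/ml, 10 min; AlphaScreen read. Neg ctrl: no enzyme.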
# JMJD2A Tudor inh = blocks the human JMJD2A Tudor domain; AlphaScreen JMJD2A-Tudor / H3K4me3 peptide binding; Potency, µM (series often up to 114 µM), inactives show at the highest dose activity change, negative = inhibition, most hits filed as inhibitors; 390,000 compounds, 4.4% hits; AID 504339; note: % is set by controls: 0 for no effect and ±100 for the full control effect; nearly all actives have a fitted effect of over 50% in size
# Sfp inh = inhibitors of Bacillus subtilis Sfp phosphopantetheinyl transferase | Q9F4F7 | Biochemical Sfp PPTase activity, qHTS | Potency, µM, for the others: largest response in the series, negative = inhibition, hits mostly inhibitors | 310,000 compounds, 3.5% hits;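 note: the enzyme is Sfp with the accession as filed and its product quenches rhodamine fluorescence; 0% = enzyme reaction without inhibitor and -100% = no enzyme wells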
#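 Fluorescence-quenching assay with 15 nM Sfp, 5 uM rhodamine-CoA and 12.5 uM BHQ-2-labelled ybbR peptide in pH 7.6 Hepes/MgCl2 buffer. Enzyme was pre-incubated with compound for 15 min at room temperature. Rate was taken from the 30-min fluorescence change (525/598 nm).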
# G9a block = G9a (human) methyltransferase inhibition; G9a H3K9 monomethylation, AlphaScreen, 2 h; Potency, µM (doses to about 102 µM), inactives show top-dose activity, negative = inhibition, hits mostly inhibitors; 350,000 compounds, 8.8% hits; note: % is set by controls: 0 for no effect and ±100 for the full control effect; nearly all actives have a fitted effect of over 75% in size
#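 AlphaScreen read-out: biotin-H3K9 peptide (500 nM) methylation by 20 nM enzyme with 20 uM SAM, 2 h at room temperature after 15 min compound preincubation; anti-monomethyl H3K9 antibody plus donor/acceptor beads, 10 min dark.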
# HP1b chromo inh = HP1-beta chromodomain-methylated histone interaction inhibition | P83916 | AlphaScreen HP1-beta / biotin-H3K9me3 peptide binding | 390,000 compounds, 0.56% hits | Potency, µM (titrated, usually from 114 µM), for the others: at the top dose activity change, negative = inhibition, hits mostly inhibitors; note: nearly all actives have a fitted effect of over 70% in size
#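 Compound inhibition of the preformed complex between 50 nM HP1-beta and 50 nM biotinylated H3K9me3 peptide was read by AlphaScreen. Buffer was PBS pH 7.4 with 0.01% Tween-20. Incubations ran 30 min at room temperature, with 10 ug/mL donor/acceptor beads.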
# Numbers without * were called inactive; u = inconclusive; x = no result shown; [ ] = another dose, or the depositor's remark. Calls come from the whole dose curve; as a rule, active = well fitted curve in the direction sought with a large enough effect; inconclusive = small, poorly fitted or top-dose-only effect, or another doubt; inactive = no such curve, though single readings can be large; an effect the other way counts as inactive or inconclusive. Potency is the fitted concentration of half-maximal effect.
SMILES,BAZ2B inh,TDP1 block,JMJD2A Tudor inh,Sfp inh,G9a block,HP1b chromo inh
COc1ccc(CCNC(=O)C(=O)NCC(c2ccco2)S(=O)(=O)c2cccs2)cc1 (stereo not given),-2%,3%,-2%,x,-3%[59 µM],52%
CN(c1ccccc1)S(=O)(=O)c1ccc(Cl)c(C(=O)Nc2nc3ccccc3[nH]2)c1,6%,9%,-26%,12%,9%[59 µM],30%
COc1ccc(-c2[nH]ncc2/C=N\NC(=O)c2ccc(Br)o2)cc1OC,-32%,6%,-21%,21%,35%,11%
COc1ccc(C2=CC(=O)C=CC2=O)cc1,10µM*,6%,x,3.2µM*,1.3µM*,x
C=C(C)C(=O)Nc1cccc(C2=NOC3(C2)C[C@@H](C(N)=O)N(C(=O)/C(C)=C/C)C3)c1 (stereo not given in full),1.8µM*,x,3.2µM*,6%,u,3.5µM*
c1ccc(CCNCC2COc3ccccc3O2)cc1 (stereo not given),3%,x,-14%,11%,10%,21%
C=CCN1C(=O)c2ccccc2Sc2ccc(C(=O)NCC(OC)OC)cc21,9%,x,-1%,0%,34%,32%
CCC1CCC2(CC1)NC(=O)N(CC(=O)Nc1cccc(S(=O)(=O)N(C)c3ccccc3)c1)C2=O (stereo not given),-6%,1%,-27%,x,5.6µM*,46%
O=[N+]([O-])c1cc([N+](=O)[O-])c(Oc2c(F)ccc(F)c2F)cc1NN1CCCCC1,u,x,u,16%,32µM*,u
CCC(C)NC(=O)c1cccc(C)c1 (stereo not given),0%,3%,-14%,14%,10%,1%
O=C(CSc1ncnc2nc[nH]c12)c1ccc([N+](=O)[O-])cc1,79µM*,1%,-32%,45µM*,x,15%
CC1=C(C)CC(C(=O)N2CCN(Cc3ccccc3)CC2)C(C(=O)O)C1 (stereo not given),-2%,2%,-11%,-1%,-24%[12.7 µM],12%
CCN(c1ccccc1)S(=O)(=O)c1ccc(C(=O)Nc2nnc(C3CC3)o2)cc1,79µM*,8%,-17%,33%,-25%,15%
O=S(=O)(Nc1ccc2c(c1)nc1n2CCN(Cc2ccccc2)C1)c1ccc(Cl)cc1,x,8%,-14%,2%,10µM*,57%
COc1cccc(-c2nc(CS(=O)CC(=O)NCCc3ccccc3)c(C)o2)c1 (stereo not given),-6%,5%,-24%,-4%,-50%,8%[57 µM]
O=C(CN1CCN(C(=O)c2ccco2)CC1)Nc1ccc2c(c1)OCCO2,-27%,3%,-3%,5%,50µM*,26%
CC[C@]1(C(=O)OC)[C@H]2C(=O)N(Cc3ccccc3)C(=O)[C@H]2[C@H]2CN=C(SCC3CC3)N21,x,-4%[56.1 µM],79µM*,x,x,19%
COCc1cc(C)nc(N2CCN(c3ccccc3)CC2)c1C#N,18%,-3%,3%,-1%,0%[12.7 µM],73%
COC(=O)c1ccc(/C=N/Nc2nc(-c3ccc(C)cc3)cs2)cc1,-5%,7%,-11%,-27%,79µM*,32%
CC(C)[C@H](NC(=O)[C@@H]1CSC2c3ccccc3C(=O)N21)C(=O)N1CCCCC1 (stereo not given in full),-9%,3%,-7%,8%,44%,38%
CCN1C(=O)C2C(C1=O)N1C(c3ccccc3)C3C(=O)N(CC)C(=O)C3N1C2c1ccccc1 (stereo not given),1%,6%,1%,13%,-2%[59 µM],11%
COc1cccc(-n2c(Cc3cc(=O)[nH]c(=O)[nH]3)nnc2SCC(=O)N2CCC(C)CC2)c1,-2%,-1%,-12%,18%,u,15%
CN(C)c1ccc(C(C(=O)NC2CCCCC2)N(Cc2ccco2)C(=O)c2snc(C(N)=O)c2N)cc1 (stereo not given),40µM*,14%,u,9%,u,u
Cc1cc(OCC[N+]2(C)CCCCC2)nc2ccccc12,-11%,-2%,40µM*,19%,u,-19%
CN(C)CC(C)(C)CN=Cc1c(O)[nH]c2ccccc12,-3%,1%,-18%,15%,4%[59 µM],17%
SMILES,BAZ2B inh,TDP1 block,JMJD2A Tudor inh,Sfp inh,G9a block,HP1b chromo inh
CC(C)CCNC(=O)C1CCN(Cc2cccc(OCc3ccccc3)c2)CC1,u,x,10µM*,-29%,x,u
CCN1C(=O)C(C(=O)c2ccccc2)SC1=S (stereo not given),56µM*,2%,56µM*,20µM*,22µM*,-37%
O=S(NCc1ccco1)C12CC3CC(CC(C3)C1)C2 (stereo not given),-1%,5%,-35%,-29%,6.3µM*,-2%
CCOc1ccc(NC(=O)/C(C#N)=C/c2ccc(N3CCCC3)c(C)c2)cc1,2%,2%,-9%,-8%,2%[59 µM],17%
CCOc1ccc(-c2cc(NC(=O)c3ccccc3)c(C(=O)OC)s2)cc1,11%,5%,12%,x,2%[59 µM],56%
O=C(NCC1CC1)Nc1ccc(Cl)cc1,1%,x,-3%,7%,14%,26%
O=C1CCC(=O)N1c1ccccc1-c1ccccc1,7%,-1%,-4%,8%,-2%[59 µM],27%
COC(=O)CCC/C=C1/SCC(NC(=O)c2ccccc2)C1=O (stereo not given),u,2%,-35%,u,45µM*,-18%
CCN(CC)S(=O)(=O)c1cccc2cccnc12,-5%,3%,14%,21%,28%,22%
N#Cc1cccc(N=c2ssnc2Cl)c1,28µM*,6%,13µM*,7.9µM*,0.89µM*,u
CCOC(=O)c1c(O)c2c([nH]c1=O)CCCC2,-6%,-2%,7%,7%,15%[2.33 µM],28%
O=C(O)CN1C(=O)/C(=C2\C(=O)N(Cc3ccccc3Cl)c3ccccc32)SC1=S,u,x,u,-5%,14µM*,-36%
CCOC(=O)C1(C)C=C(Nc2ccc(C)cc2)C(=O)N1c1ccccc1 (stereo not given),0%,x,3%,x,2%[59 µM],44%
COc1ccc2cc(CNc3ccccc3)c(=O)n(CC(=O)Nc3ccc(C(C)=O)cc3)c2c1,-12%,8%,-24%,x,-33%[59 µM],10%
COc1ccc(CN(Cc2ccccc2)C(=O)c2ccncc2)cc1COc1ccc(NC(C)=O)cc1,x,-2%,u,x,x,6%
